# hgDAF-12 ag – hgDAF-12 agonism, primary luciferase screen. HEK293 GAL4-hgDAF12 UAS-luciferase reporter, agonist luminescence; normalized to butyrate control. AID 687014. 370,000 tested, 1.8% active. activation, % at 6.8 µM;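 active = activation above a cutoff set at the mean of all screened compounds plus 3 SD, cut at about 10% in these data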
# hcDAF-12 act – activators of H. contortus DAF-12 nuclear receptor. HEK293 hcDAF-12 lit1-tk-luc reporter, luminescence; 0% DMSO, 100% Δ7-dafachronic acid. 370,000 tested, 1.4% active. activation, % at 6.8 µM. AID 652067;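 active = activation above the mean of all tested compounds plus 3 SD, cut at about 5.5% in these data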
# DAX1 inh-1 – inhibits human nuclear receptor DAX1; P51843; HEK293 Gal4-DAX1 luciferase reporter, luminescence; inhibition, % at 6.75 µM; 340,000 tested, 0.99% active;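 active = inhibition above the mean over all tested compounds plus 3 SD, cut at about 4.2% in these data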;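 also: inhibition shows as a rise in luminescence from relieved DAX1 repression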
# Target sequence (P51843 207-470 limits assumed): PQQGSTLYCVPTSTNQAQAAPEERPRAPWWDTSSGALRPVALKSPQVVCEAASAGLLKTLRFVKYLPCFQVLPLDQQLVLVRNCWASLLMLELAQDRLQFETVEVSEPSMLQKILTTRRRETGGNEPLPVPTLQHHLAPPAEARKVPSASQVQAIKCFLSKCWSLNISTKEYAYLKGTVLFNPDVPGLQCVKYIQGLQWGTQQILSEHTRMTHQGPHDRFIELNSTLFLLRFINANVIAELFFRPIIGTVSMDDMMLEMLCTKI
# DAX1 inh-2 – blocks DAX1 repression of SF-1 activated StAR promoter. HEK293T StAR-luciferase reporter, SF-1/DAX-1 repression relief. inhibition, % at 6.8 µM. 370,000 tested, 1.1% active. AID 652010;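 active = inhibition above the mean over all tested compounds plus 3 SD, cut at about 3.6% in these data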;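 also: higher inhibition means more luminescence from relief of DAX-1 repression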
# ssDAF12 agonist – activators of S. stercoralis DAF-12 nuclear receptor; activation, % at 6.8 µM; HEK293 ssDAF-12/GRIP1 lit1-tk-luc reporter, luminescence; % of 3 µM dafachronic acid response; AID 652126; 370,000 tested, 1% active;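 active = activation above the mean over all tested compounds plus 3 SD, cut at about 0.9% in these data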
# SMARCA2 activ – activators of SMARCA2 function. MG213 cells, MMTV-luciferase reporter, dexamethasone, overnight. activation, % at 9.1 µM. 370,000 tested, 1% active. AID 652017; in the data active = activation above about 7.8%
# SMARCA2 conf – SMARCA2 activation, confirmation screen | shares compounds with SMARCA2 activ | MG213 cells, MMTV-luciferase with dexamethasone, luminescence, overnight; MG213 cells expressing E1A, Rb sequestered; DMSO wells 0%, reference activator 100% | activation, % at 9.1 µM | 3,500 tested, 30% active;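 active = activation above its plate's cutoff, the mean activation of tested wells plus 3 SD, cut at about 7.9% in these data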
# GAL4-VP16 Luc – GAL4-VP16 reporter activation counter-screen | AID 686939 | 3,500 tested, 41% active | HEK293 GAL4-VP16 pG5luc reporter, luciferase luminescence; scaled: DMSO wells 0%, SAHA wells 100% | activation, % at 9.1 µM | shares compounds with SMARCA2 activ;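 active = activation above the solvent-only control well mean plus 3 SD, averaged across control plates, cut at about 5.2% in these data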
# A number is an active result; 0 = inactive; - = no result shown. Most compounds without a hit are left out; they make up all but 4.8% or so of the library.
SMILES,hgDAF-12 ag,hcDAF-12 act,DAX1 inh-1,DAX1 inh-2,ssDAF12 agonist,SMARCA2 activ,SMARCA2 conf,GAL4-VP16 Luc
Cc1cccn2c(=O)c3cc(C(=O)NC4CCCC4)c(=N)n(C4CCCCC4)c3nc12,0,0,0,0,0,8.2,8.3,0
Nc1ccc(/C=C/C(=O)c2cccs2)cc1,0,0,0,0,0,12,9.1,6.8
COc1ccc(CCNC(=O)c2ccc3nc(N4CCCCC4)sc3c2)cc1OC,0,0,0,0,0,10,0,8.5
CC(=O)c1ccc(Sc2nnnn2-c2ccccc2)c([N+](=O)[O-])c1,0,0,0,0,0,8.6,0,0
O=C(NCCc1ccc(F)cc1)c1cc2ccccn2n1,0,0,-,0,0,16,0,7.3
CC1CCC(C(C)C)C(OC(=O)Cn2nnc3c(cnn3-c3ccccc3)c2=O)C1 (stereo unspecified),0,0,0,0,0,0,-,-
CCN(CC)C(=O)C1=C(C)N(Cc2ccc(F)cc2)C(=O)C(CC(=O)NCc2cccs2)C1 (stereo unspecified),0,0,0,0,0,0,-,-
CCOc1ccc(CN2CCN(Cc3nc4c(s3)CCCC4)CC2CCO)cc1 (stereo unspecified),0,0,0,0,0,0,-,-
Cc1ccc2nc(/C(C#N)=C/c3ccc(O)c(O)c3)[nH]c2c1,0,0,0,0,0,0,-,-
O=C(Nc1nccs1)C1=COCCO1,0,0,0,0,0,0,-,-
C=CCN1C(C(=O)OC)CN(Cc2cn(Cc3ccc(Cl)cc3)nn2)CCS1(=O)=O (stereo unspecified),0,0,-,0,0,8.5,0,0
Cc1nc2sc(C(=O)NCc3ccncc3)c(N)c2c(C)c1Cl,0,0,-,0,0,0,-,-
Cn1c(C(=O)N2CCN(Cc3ccccc3)CC2)cc2c(=O)n(C)c3ccccc3c21,0,0,0,0,0,8.9,0,0
COCc1cc(=O)n2[nH]c(-c3ccc(C)cc3)cc2n1,0,0,0,0,0,10,8.9,0
Cc1cccc(N/C=C/c2onc(C)c2[N+](=O)[O-])c1,0,0,0,0,0,0,-,-
COc1ccc([C@H]2CC(=O)C[C@@H](CCn3cc(-c4ccccc4)nn3)O2)cc1,0,0,-,0,0,0,-,-
CCN(CC)Cc1c(C(=O)N/N=C/c2cccc3ccccc23)nnn1-c1nonc1N,0,0,0,0,0,0,-,-
Cn1nc([N+](=O)[O-])nc1S(C)(=O)=O,0,0,0,0,0,52,49,0
CC(C)c1ccc(N(CC(=O)NCC2CCCO2)C(=O)CCC(=O)Nc2nccs2)cc1 (stereo unspecified),0,0,0,0,0,0,-,-
c1ccc(-c2nc(-c3cccs3)[nH]c2-c2ccccc2)cc1,0,0,0,0,0,0,-,-
COP(=O)(CC(=O)O)C(CC(C)C)NC(=O)OCc1ccccc1 (stereo unspecified),0,0,-,0,0,0,-,-
COc1ccc(OC)c(-n2cnnn2)c1,0,0,0,0,0,0,-,-
O=C(NCCCN1CCCC1=O)c1cccc(S(=O)(=O)Nc2ccccc2Cl)c1,0,0,0,0,0,0,-,-
O=C(NN=C1CCCCCCC1)c1ccc(F)cc1,0,0,0,0,0,0,-,-
O=C(CNC(=O)c1cccs1)c1ccc([N+](=O)[O-])cc1,0,0,0,0,0,0,-,-
SMILES,hgDAF-12 ag,hcDAF-12 act,DAX1 inh-1,DAX1 inh-2,ssDAF12 agonist,SMARCA2 activ,SMARCA2 conf,GAL4-VP16 Luc
O=C(Nc1nc2ccc(F)cc2s1)C1CCCO1 (stereo unspecified),11.3,0,0,4.0,0,10.3,12.4,5.5
CC(C1=CCCCC1)c1cnn(C)c1 (stereo unspecified),0,0,-,0,0,9.4,0,0
COc1ccc2c(c1)CC/C(=C\c1ccc(C)o1)C2=O,0,0,4.9,0,0,11,18,14
O=C(N/N=C/c1ccccn1)c1ccc(Cl)cc1,0,0,0,0,0,13,0,21
CN(C(=O)CSc1nnc(-c2cccs2)n1N)c1ccccc1,0,0,0,0,0,0,-,-
CCCC(=O)Nc1ccc(-c2csc(NNC(C)=O)n2)cc1,0,0,0,0,0,12,0,0
CC(=O)N/C(=C\c1ccccc1Cl)C(=O)O,0,0,0,0,0,0,-,-
O=C(COC(=O)c1ccc(Cl)nc1)c1ccc2c(c1)OCCO2,0,0,0,0,0,10.2,0,0
Cc1occc1C(=O)NNC(=O)c1ccccc1C(=O)O,0,0,-,0,0,12,0,0
COc1cccc(NC(=O)CN2C(=O)c3cccnc3Oc3ccc(Cl)cc32)c1,0,0,0,0,0,8.3,0,0
COc1ccc(CNC(=O)CSc2nnnn2C)cc1OC,0,0,0,0,0,8.5,0,0
CCCCCCN1CCN(C2CN(CCCC)S(=O)(=O)C2)CC1 (stereo unspecified),0,0,-,0,0,8.7,0,0
COc1cccc(-c2cnc3c(NC=O)cc(-c4ccc(N5CCN(C)CC5)cc4)cn23)c1,0,0,-,0,0,15,37,0
Cc1cc(C)n(-c2ccc(C(=O)OCC(=O)Nc3ccccc3[N+](=O)[O-])cc2)n1,0,0,0,0,0,0,-,-
Cc1cccc(CN2CCN(c3ccccn3)CC2)c1,0,0,0,0,0,0,-,-
O=C(O/N=C(\c1ccccc1)c1ccncc1)c1ccccc1Cl,0,0,0,0,0,0,-,-
COc1ccc2[nH]c(C)c(CCN3C(=O)C4CC=CCC4C3=O)c2c1 (stereo unspecified),0,0,0,0,0,9.1,0,0
Cc1ocnc1C(=O)Nc1ccc(Cl)cc1,0,0,0,0,0,9.3,0,0
COc1cc(OC)cc(C(=O)OCC(=O)NC(c2ccccc2)c2ccccc2)c1,0,0,0,0,0,0,-,-
COCCCNC(=O)C[C@@H]1C[C@@]2(C(=O)OC)CCCCC=C2N(Cc2ccc3c(c2)OCO3)C1=O,0,0,-,0,0,0,-,-
COC(=O)c1sccc1NC(=O)CC1C(=O)NCCN1C(=O)c1c(F)cccc1Cl (stereo unspecified),0,0,0,0,0,0,-,-
CCc1nnc(NC(=O)c2ccc(COc3ccccc3)o2)s1,0,0,0,0,0,0,-,-

# Screening results deposited in PubChem BioAssay by The Scripps Research Institute Molecular Screening Center.
